Drawing on PubChem BioAssay, this text covers composite z-score and z-score for 16 compounds.

Activity calls are given as the source filed them.

Test [1] can be described thus: small molecules captured by biotinylated probe aFSTL3 – biochemical, small-molecule microarray, fluorescence 635/667, stem cell growth factor project, primary screen (AID 1064).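 Further: measures binding of the biotinylated anti-FSTL3 antibody to printed compounds.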 Conditions: higher = more signal.
Test [2] is described as follows: binders from COS7 lysate, DM2A8 probe, primary screen, torsin A project, cell lysate, small-molecule microarray, fluorescence 635/667 (AID 1065). Conditions: higher = more signal, COS7 lysate expressing mutant human TOR1A.
The nature of test [3]: small molecules captured by biotinylated probe aFGF2 – biochemical, small-molecule microarray, fluorescence 635/667, stem cell growth factor project, primary screen (AID 1067).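 Further: measures binding of biotinylated aFGF2 protein to printed compounds on slides; z-score merges feature fluorescence and signal-to-noise across triplicate slides.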 Conditions: higher = more signal.
Test [4] can be described thus: small molecules captured by biotinylated probe aFGF10 – biochemical, small-molecule microarray, fluorescence 635/667, stem cell growth factor project, primary screen (AID 1071).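 Further: score merges 667 nm spot intensity and signal to noise from triplicate slides.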 Conditions: higher = more signal.
Test [5] deals with Neurogenic locus notch homolog protein 2 (Homo sapiens) (UniProt Q04721). Briefly: small molecules binding Notch2 protein – biochemical, small-molecule microarray, 635 nm fluorescence, stem cell growth factors, primary screen (AID 1073). Particulars: higher = more signal.
The target in test [6] is Pro-neuregulin-1, membrane-bound isoform (Homo sapiens) (UniProt Q02297). Put plainly: small molecules binding neuregulin-1 protein – biochemical, small-molecule microarray, fluorescence 635/667, psychiatric disease protein project, primary screen (AID 1075).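 Further: score combines 667 nm spot fluorescence with signal to noise.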 Conditions: NRG1 binding, 635 nm fluorescence, higher = more signal.
For test [7], the system named is Neuregulin-1 EGF-like domain. Put plainly: small molecules binding NRG1 EGF domain – biochemical, small-molecule microarray, 635 nm fluorescence, primary screen (AID 1081).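 Further: binding of the protein to compounds printed on small-molecule microarray slides.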 Particulars: higher = more signal.
The nature of test [8]: FRG1 expression reporter modulators in myotubes – cell-based, C2C12 myotubes, firefly/Renilla luciferase, luminescence, FRG1 inhibition for FSHD, primary screen (AID 1084). Conditions: FRG1 promoter luciferase, higher = more signal, called active from +8 up or from −8 down.
The nature of test [9]: small molecules captured by biotinylated probe aFST – biochemical, small-molecule microarray, fluorescence 635/667, stem cell growth factor project, primary screen (AID 1086).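 Further: score merges 667 nm fluorescence with signal-to-noise of each printed compound spot.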 Conditions: higher = more signal.
Test [10] in a line: binders of probe aHhip on microarray, primary screen, stem cell growth factor project, biochemical, small-molecule microarray, fluorescence 635/667 (AID 1087).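 Further: score merges spot fluorescence at 667nm with spot signal to noise ratio.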 Particulars: higher = more signal.

Neurogenic locus notch homolog protein 2 (Homo sapiens), sequence (Q04721 whole entry, looked up, canonical isoform): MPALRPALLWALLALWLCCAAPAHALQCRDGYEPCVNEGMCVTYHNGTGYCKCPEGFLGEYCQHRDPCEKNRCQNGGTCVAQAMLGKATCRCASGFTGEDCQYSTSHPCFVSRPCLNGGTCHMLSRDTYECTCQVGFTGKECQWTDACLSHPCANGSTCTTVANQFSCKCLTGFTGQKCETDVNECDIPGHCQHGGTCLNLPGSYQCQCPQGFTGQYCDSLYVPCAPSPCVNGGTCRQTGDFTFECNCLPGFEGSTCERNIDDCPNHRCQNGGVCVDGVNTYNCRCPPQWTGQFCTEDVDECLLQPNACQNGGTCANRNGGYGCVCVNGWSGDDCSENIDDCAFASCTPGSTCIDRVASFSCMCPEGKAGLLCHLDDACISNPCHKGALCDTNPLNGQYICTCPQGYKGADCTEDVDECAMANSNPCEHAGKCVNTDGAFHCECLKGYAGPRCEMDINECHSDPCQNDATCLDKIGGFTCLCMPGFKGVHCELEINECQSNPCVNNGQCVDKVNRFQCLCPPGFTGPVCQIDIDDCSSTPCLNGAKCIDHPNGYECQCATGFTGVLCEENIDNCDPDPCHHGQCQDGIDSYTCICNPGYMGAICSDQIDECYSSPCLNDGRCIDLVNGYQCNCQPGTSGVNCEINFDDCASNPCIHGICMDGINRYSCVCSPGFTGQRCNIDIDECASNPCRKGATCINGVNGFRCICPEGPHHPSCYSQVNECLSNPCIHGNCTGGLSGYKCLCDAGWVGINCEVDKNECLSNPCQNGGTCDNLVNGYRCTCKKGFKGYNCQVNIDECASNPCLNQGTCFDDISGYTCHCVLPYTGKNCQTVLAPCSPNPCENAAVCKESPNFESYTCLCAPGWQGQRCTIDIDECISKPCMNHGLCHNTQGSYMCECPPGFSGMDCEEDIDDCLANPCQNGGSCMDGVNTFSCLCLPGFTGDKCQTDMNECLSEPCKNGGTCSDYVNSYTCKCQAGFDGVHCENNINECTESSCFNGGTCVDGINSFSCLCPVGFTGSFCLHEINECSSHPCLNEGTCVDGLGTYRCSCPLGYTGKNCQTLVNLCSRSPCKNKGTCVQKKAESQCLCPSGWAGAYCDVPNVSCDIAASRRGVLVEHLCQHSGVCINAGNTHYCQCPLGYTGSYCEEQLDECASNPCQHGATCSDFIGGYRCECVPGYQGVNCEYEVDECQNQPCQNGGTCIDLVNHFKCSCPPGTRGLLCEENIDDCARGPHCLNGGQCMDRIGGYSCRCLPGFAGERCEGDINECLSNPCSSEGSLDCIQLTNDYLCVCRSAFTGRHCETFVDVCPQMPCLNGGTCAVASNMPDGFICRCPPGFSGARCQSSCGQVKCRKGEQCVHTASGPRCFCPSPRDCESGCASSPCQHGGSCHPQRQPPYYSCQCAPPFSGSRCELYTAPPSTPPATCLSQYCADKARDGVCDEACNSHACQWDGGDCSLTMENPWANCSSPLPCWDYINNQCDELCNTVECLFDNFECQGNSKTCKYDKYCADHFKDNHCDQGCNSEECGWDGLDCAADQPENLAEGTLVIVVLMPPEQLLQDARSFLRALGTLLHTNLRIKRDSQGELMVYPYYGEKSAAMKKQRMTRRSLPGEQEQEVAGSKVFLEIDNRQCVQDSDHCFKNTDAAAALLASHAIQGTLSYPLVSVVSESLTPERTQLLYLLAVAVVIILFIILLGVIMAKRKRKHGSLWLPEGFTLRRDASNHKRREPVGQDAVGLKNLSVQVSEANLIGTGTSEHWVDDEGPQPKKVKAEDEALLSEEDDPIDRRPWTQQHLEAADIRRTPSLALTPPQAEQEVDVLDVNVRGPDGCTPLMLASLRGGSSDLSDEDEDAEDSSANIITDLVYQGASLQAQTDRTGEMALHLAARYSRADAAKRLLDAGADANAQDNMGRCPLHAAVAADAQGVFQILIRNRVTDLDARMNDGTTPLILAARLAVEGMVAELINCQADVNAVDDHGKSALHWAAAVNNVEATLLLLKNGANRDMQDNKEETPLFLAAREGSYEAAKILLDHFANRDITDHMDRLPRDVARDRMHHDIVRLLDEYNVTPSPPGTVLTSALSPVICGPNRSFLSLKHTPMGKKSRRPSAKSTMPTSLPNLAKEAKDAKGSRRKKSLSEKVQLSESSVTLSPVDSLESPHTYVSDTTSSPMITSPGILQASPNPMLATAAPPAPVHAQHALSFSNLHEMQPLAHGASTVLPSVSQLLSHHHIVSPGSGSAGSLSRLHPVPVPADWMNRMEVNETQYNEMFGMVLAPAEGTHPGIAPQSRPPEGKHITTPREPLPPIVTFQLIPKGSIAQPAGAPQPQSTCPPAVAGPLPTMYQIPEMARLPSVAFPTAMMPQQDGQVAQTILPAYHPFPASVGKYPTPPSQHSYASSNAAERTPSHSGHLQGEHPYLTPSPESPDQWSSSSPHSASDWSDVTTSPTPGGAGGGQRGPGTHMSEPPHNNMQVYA
Pro-neuregulin-1, membrane-bound isoform (Homo sapiens), sequence (Q02297 whole entry, looked up, the tested form may be a part, canonical isoform): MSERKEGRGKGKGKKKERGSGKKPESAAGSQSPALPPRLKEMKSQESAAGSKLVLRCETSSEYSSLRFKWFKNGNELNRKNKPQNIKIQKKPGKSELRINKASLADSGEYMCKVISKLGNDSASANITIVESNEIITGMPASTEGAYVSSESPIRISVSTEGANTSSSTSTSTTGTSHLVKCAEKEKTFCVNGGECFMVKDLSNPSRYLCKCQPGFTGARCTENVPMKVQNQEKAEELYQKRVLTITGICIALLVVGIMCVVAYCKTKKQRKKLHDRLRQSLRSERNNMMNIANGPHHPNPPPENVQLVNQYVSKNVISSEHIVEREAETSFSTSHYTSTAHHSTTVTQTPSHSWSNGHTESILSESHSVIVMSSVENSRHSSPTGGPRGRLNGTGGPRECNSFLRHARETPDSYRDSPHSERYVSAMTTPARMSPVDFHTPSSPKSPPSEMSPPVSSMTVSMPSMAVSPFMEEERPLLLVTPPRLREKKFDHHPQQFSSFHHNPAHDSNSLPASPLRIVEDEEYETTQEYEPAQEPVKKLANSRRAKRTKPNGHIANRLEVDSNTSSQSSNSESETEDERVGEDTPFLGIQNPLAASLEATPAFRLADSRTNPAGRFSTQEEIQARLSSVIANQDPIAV

Regarding `CCCc1cccc(=O)o1`, the composite z-score in test [1] was -0.218; in [2], -0.001; in test [3] it was -0.112; in [4], 0.191; in [5], 0.168; in test [6] it was 0.785. In addition, the composite z-score in [7] is 1.24; in [9] it was -0.278; in test [10], 0.155. The z-score in test [8] was 0.273 (inactive).

Take `O=C(O)[C@H]1C[C@H]2C(=O)N3CCC[C@H]3C(=O)N2[C@H]1c1cccc(OCCO)c1`: the composite z-score was 0.376 in test [1]; 0.812 in [2]; -0.0985 in test [3]; 0.178 in test [4]; -0.237 in [5]; 0.337 in test [6]. The composite z-score in [7] was 1.25; in test [9], -0.0791; in [10], 0.176. Moreover, the z-score in [8] was 6.19 (inactive).

Take `COc1cc(CO)cc(I)c1O[C@H]1C=C(C(=O)NCCO)C[C@@H](NCc2ccccc2F)[C@@H]1O`: the composite z-score in test [1] is -0.267; in test [2], 0.644; in test [3], 0.0232; in test [4] it was 1.17; in test [5], 0.161; in test [6], 0.321. The values for the composite z-score in test [7], in test [9] and in test [10] were 0.989, 0.0915 and -0.0645, respectively. Also, the z-score in test [8] was -1.05 (inactive).

With `COc1ccc(NN2C(C(O)c3ccccn3)C=CC3C(=O)N(C4CCCCC4)C(=O)C32)cc1` (stereo not given), the composite z-score in [1] is -0.218; in test [2], -0.287; in test [3], 0.0944; in test [4], 0.467; in [5], 1.59; in test [6], 1.36. Also, the results for the composite z-score in test [7], in [9] and in test [10] were 1.17, 1.29 and -0.152, respectively. Moreover, in test [8], the z-score is 3.21 (inactive).

`Cc1ccc(S[C@]2(C(=O)NCCN3CCOCC3)CC(=O)N(Cc3ccccc3C(F)(F)F)[C@@H]2c2ccc(CO)cc2I)cc1`: the composite z-score in test [1] was 0.273; in test [2] it was -0.245; in [3], -0.0876; in test [4], -0.36; in test [5], -0.103; in test [6], 2.09. Further, the values for the composite z-score in test [7], in [9] and in test [10] were 1.23, -0.295 and -0.236, respectively. Also, the z-score in test [8] was -0.883 (inactive).

Consider `CC(C)C(=C=CC[C@@H](O)c1ccccc1OCCO)C[C@@H](O)COCc1ccccc1`, for which the composite z-score in test [1] is -0.248; in test [2], 0.399; in test [3], -0.072; in test [4], 0.729; in test [5], 0.429; in [6], 1.13. In addition, the composite z-score in [7] is 0.865; in test [9] it was 0.592; in test [10], -0.199. Further, the z-score in [8] is -3.84 (inactive).

Take `C=CC[C@@H](OC(=O)Nc1ccc(OC)cc1)c1ccc(OCCO)cc1`: the composite z-score was 0.767 in test [1]; -1.54 in test [2]; -0.131 in test [3]; -0.805 in test [4]; -2.39 in [5]; -0.682 in test [6]. For the same compound, the results for the composite z-score in test [7], in [9] and in test [10] were 0.0481, -1.25 and 0.0722, respectively. Further, the z-score in test [8] is 5.78 (inactive).

Consider `O=C1C[C@]2(c3ccc([N+](=O)[O-])cc3)C(=O)N(Cc3ccccc3)c3cc(CO)ccc3[C@H]2N1CC12CC3CC(CC(C3)C1)C2`, for which the composite z-score is 0.0993 in test [1]; -0.728 in test [2]; 0.0018 in [3]; -0.817 in test [4]; -0.746 in test [5]; -0.468 in test [6]. For the same compound, the values for the composite z-score in test [7], in test [9] and in test [10] were -0.851, 0.0779 and -0.369, respectively. For the same compound, the z-score in test [8] is -0.0424 (inactive).

Consider `NCCCCCCNC(=O)[C@H]1C[C@H]2C(=O)N[C@@H](Cc3ccccc3)C(=O)N2[C@H]1c1ccc(O)cc1`, for which the composite z-score was 0.465 in test [1]; 0.399 in [2]; -0.0334 in [3]; 0.0116 in test [4]; 0.421 in test [5]; 1.34 in test [6]. Also, the composite z-score in [7] was 1.18; in [9], 0.377; in test [10] it was -0.196. Also, the z-score in test [8] is 1.1 (inactive).

On to `C[C@@H]1ON(c2ccc(C(=O)OC(C)(C)C)cc2)[C@H](c2ccc(Br)cc2)[C@H]1C(=O)N1C(=O)OC[C@H]1Cc1ccccc1`, for which the composite z-score was -0.312 in [1]; 0.155 in test [2]; 0.0333 in [3]; 0.552 in [4]; 1.52 in test [5]; 1.05 in test [6]. In addition, the composite z-score in [7] was 1.11; in test [9], 0.492; in test [10], -0.0618. For the same compound, in [8], the z-score is 0.002 (inactive).

Consider `CN(C)CCCN1C(=O)[C@@]2(c3ccc([N+](=O)[O-])cc3)CC(=O)N(CC34CC5CC(CC(C5)C3)C4)[C@@H]2c2ccc(CO)cc21`, for which the composite z-score in test [1] was -0.106; in test [2], -0.429; in test [3] it was -0.0276; in test [4], 0.0318; in test [5], -0.346; in [6], 0.742. The composite z-score in test [7] came out at 0.72; in test [9], 0.0267; in test [10], 0.0024. Further, the z-score in test [8] is 0.0832 (inactive).

Consider `O=C(N1CCCCC1)[C@@]1(Cc2ccccc2)COC(c2ccc(OCCCO)cc2)=N1`, for which the composite z-score in test [1] was 0.771; in [2] it was 0.81; in test [3], 0.0661; in test [4], 1.1; in test [5], 1.33; in test [6], 1.91. For the same compound, the composite z-score in test [7] was found to be 1.25; in test [9] it was 0.53; in test [10], 0.347. The z-score in test [8] is -2.97 (inactive).

In the case of `[N-]=[N+]=Nc1ccccc1[C@H]1OC(c2ccc(OCCCO)cc2)=N[C@@]1(CCS(=O)(=O)c1ccccc1)C(=O)N1CCCCC1`, the composite z-score worked out at 1.26 in [1]; 0.526 in [2]; 0.0056 in test [3]; 0.699 in test [4]; 1.43 in [5]; 1.46 in test [6]. Besides, the composite z-score in test [7] is 1.2; in test [9], 1.24; in [10], -0.201. Besides, in test [8], the z-score was 1.8 (inactive).

On to `CC(C)c1ccc(NN2C(C(O)c3ccco3)C=CC3C(=O)N(c4ccccc4)C(=O)C32)cc1` (stereo not given), for which the composite z-score in [1] was determined as 0.447; in test [2], 0.334; in [3], 0.106; in test [4], 0.677; in test [5], 1.71; in test [6], 1.46. In addition, the results for the composite z-score in test [7], in [9] and in test [10] were 1.2, 1.34 and -0.0606, respectively. Moreover, the z-score in test [8] was -1.22 (inactive).

On to `C#CCNC(=O)[C@H](Cc1ccccc1)NC(=O)[C@@H](N=[N+]=[N-])C(C)C`, for which the composite z-score in [1] was -0.57; in test [2], -0.003; in [3], -0.0894; in test [4], 0.334; in test [5] it was 1.04; in [6], 0.452. The composite z-score was 1.08 in test [7], 0.16 in test [9] and -0.409 in test [10]. The z-score in test [8] was 0.171 (inactive).

Take `COCCCNC(=O)[C@@H]1c2ccccc2C(=O)N(Cc2ccccc2C(F)(F)F)[C@H]1c1ccc(CO)cc1`: the composite z-score was 0.6 in [1]; 0.054 in test [2]; -0.0284 in test [3]; -0.445 in test [4]; -0.356 in test [5]; 0.068 in test [6]. Further, the values for the composite z-score in [7], in test [9] and in test [10] were 1.16, 0.0584 and -0.0726, respectively. Also, the z-score in test [8] was 0.421 (inactive).
